The source of these data is PubChem BioAssay (NCI).

“And” between values parts separate entries of the source, which are not always exact repeats. Equal entries are not always repeated. About 83,000 compounds went through this panel and 20% of them were active in at least one assay; those are over-represented in the sample as a whole.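 Note: values are percent growth. 100 is the growth of untreated cells, values between 100 and 0 indicate rising inhibition; between -100 and 0 indicates cell death.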 Unmarked numbers belong to inactive results. The source made the active and inactive calls. How the source made its calls: active means growth percent below 10; inactive means the rest.

The first assay deals with IGROV1 ovarian. The assay can be described thus: NCI-60 one-dose screen, 48 h (100 = growth as untreated, 0 = no growth, -100 = all killed). As to conditions: 10 µM unless noted.
As for `CCCCn1c(=O)c(C(=O)NCc2ccccc2Cl)c(O)c2ccccc21`, the growth is 74.9%.
On the same count and under the same terms, with `O=C(NCCCN1CC1)Nc1cccc2ccccc12` the figure was 87.5% and 86.9%.
Still for that read-out and setting: in the case of `Oc1cc(N2CC2)c(O)cc1N1CC1` it was -38.3% (active); in that of `CC12CCC3C4CCC(=O)C=C4CCC3C1CC1CC(=O)OC12` (centres undefined), 96.7%.
On the same count and under the same terms, in the case of `CCOP(=O)(OCC)C(=O)N(CC)CC` it was 112%; in that of `C#Cc1cccc(Nc2nc(Cl)nc3cc(NC(=O)CF)ccc23)c1`, 75.4%; in that of `CC[C@H](C)[C@H](NC(=O)[C@H]1CCCCN1C)C(=O)N(C)[C@H](C(=O)NC12CC(C(=O)N[C@@H](Cc3ccccc3)C[C@H](C)C(=O)OC)(C1)C2)C(C)C`, 105%.
Consider `CN1CCC2(CC1)C(C#N)C(=O)NC(=O)C2C#N` (centres undefined), for which the growth is 123%.
As for `CC12CCC3C(CCC4CC(O)CCC43C)C1CCC2=O` (centres undefined), the growth was 38.9%.
The same measure, in the same setting: in the case of `C=CC[PH+](c1ccccc1)c1ccccc1.C=CC[PH+](c1ccccc1)c1ccccc1.[Pt+2].[S-]c1nc2ccccc2[nH]1.[S-]c1nc2ccccc2[nH]1` it was -23.4% (active); in that of `Cc1cc[c-]cc1.Fc1c[c-]c(-c2ccccn2)c(F)c1.[Pt+2].c1ccc([PH+](c2ccccc2)c2ccccn2)cc1`, 53.2%; in that of `C=C[Se]CC(=O)/C=C/c1ccccc1`, 104%.
Same read-out and setting: with `CCCCCCCCCCCCCCCCCC1OCC(COC(=O)O[C@@H](C(=O)O[C@H]2C[C@@]3(O)[C@@H](OC(=O)c4ccccc4)[C@@H]4[C@]5(OC(C)=O)CO[C@@H]5C[C@H](O)[C@@]4(C)C(=O)[C@H](OC(C)=O)C(=C2C)C3(C)C)[C@@H](NC(=O)c2ccccc2)c2ccccc2)O1` (some centres undefined) the figure was 47.6%; with `CC1(C)C=Cc2c(ccc3c2[N+]([O-])=C2C3=C[C@@]34NC(=O)[C@]5(CCCN5C3=O)C[C@@H]4C2(C)C)O1`, 55.6%; with `O=C(O)C1C(C(=O)O)C2(Cl)C(Cl)=C(Cl)C1(Cl)C2(Cl)Cl` (centres undefined), 109% and 118%.
Still for that read-out and setting: with `CNC(=O)O/N=C(\SC)C(=O)N(C)C` the figure was 110%; with `C[C@]12CCc3sc(Nc4ccc(F)cc4F)nc3C1=CC[C@@H]1[C@@H]2CC[C@]2(C)C(=O)CC[C@@H]12`, 62.1%; with `N#CC(C#N)=C(C#N)C#N`, 108%.
On to `N#CCC(=O)c1ccccc1`, for which the growth was 104%.
With `O=C(O)c1ccc(=O)[nH]c1`, the growth was 109%.
Still for that read-out and setting: in the case of `CC[C@H](C)[C@H](NC(=O)CN(C)C)C(=O)N(C)[C@H](C[C@@H](OC(C)=O)c1nc(C(=O)NC23C4C5C2C2C3C4C52C(=O)OC)cs1)C(C)C` (some centres undefined) it was 36.3%; in that of `CNC(=O)Oc1ccc(Cl)cc1SSc1cc(Cl)ccc1OC(=O)NC`, 77.4%; in that of `CC(=O)OC1CC2(O)C(CCC3(C)C(c4ccc(=O)oc4)CCC32O)C2(C)CCC(OC3OC(CO)C(O)C(O)C3O)C=C12` (centres undefined), -26.5% (active).
On the same count and under the same terms, in the case of `Oc1ccc(O)c(Cl)c1` it was 107% and 108%.
Same read-out and setting: with `CC(=O)Nc1nc2c(s1)C1=CC[C@H]3[C@@H]4CC[C@H](OC(C)=O)[C@@]4(C)CC[C@@H]3[C@@]1(C)CC2` the figure was 62.5%.
On to `O=C(O)C(F)F`, for which the growth was 114%.
Regarding `CC[C@H](C)[C@H](NC(=O)C12CC(NC)(C1)C2)C(=O)N(C)[C@H](C[C@@H](OC(C)=O)c1nc(C(=O)N[C@@H](Cc2ccccc2)C[C@H](C)C(=O)OC)cs1)C(C)C`, the growth is 29.7%.
On the same count and under the same terms, with `NC(=O)Oc1cc(OC(N)=O)cc(N(CCCl)CCCl)c1` the figure was 91.2%.
Consider `CC[PH+](CC)CC.O=COC1OC([S-])C(OC=O)C(OC=O)C1OC=O.[Au+]` (centres undefined), for which the growth was -78.3% (active).
Regarding `CCOC(=O)c1ccccc1C(=O)OCC`, the growth is 64.7%.
On to `C[C@@H]1C/C=C\C(=O)O[C@H](/C=C/C#C/C=C/C(C)(C)[C@@H](O)c2cccc(O)c2Br)[C@@H](C)/C=C/[C@H](C)C[C@H](OC(N)=O)C1`, for which the growth is 48.6%.
As for `Cc1c(C)c(N)c(C)c(C)c1N`, the growth was 80.7%.
Same read-out and setting: in the case of `Nc1ccc(P(=O)(O)O)cc1` it was 97.9% and 111%; in that of `OCCN=Cc1c[nH]c2ccccc12`, 104%; in that of `S=P(SP(=S)(c1ccccc1)c1ccccc1)(c1ccccc1)c1ccccc1`, 119%.
Same read-out and setting: in the case of `CN1CCc2cc3c(cc2C1O)OCO3` (centres undefined) it was 117% and 108%; in that of `Cc1cc(NC(=O)NCCCOc2ccc(N3C(N)=NC(N)=NC3(C)C)cc2Cl)ccc1S(=O)(=O)F`, 25%.

The test system of the next assay is OVCAR-3 ovarian. The assay is described as above. The conditions noted are these: 10 µM unless noted.
For `CCCCn1c(=O)c(C(=O)NCc2ccccc2Cl)c(O)c2ccccc21`, the growth is 78.9%.
For `O=C(NCCCN1CC1)Nc1cccc2ccccc12`, the growth is 109% and 113%.
The same measure, in the same setting: with `Oc1cc(N2CC2)c(O)cc1N1CC1` the figure was -34.4% (active); with `CC12CCC3C4CCC(=O)C=C4CCC3C1CC1CC(=O)OC12` (centres undefined), 101%.
Still for that read-out and setting: with `CCOP(=O)(OCC)C(=O)N(CC)CC` the figure was 109%.
Still for that read-out and setting: in the case of `C#Cc1cccc(Nc2nc(Cl)nc3cc(NC(=O)CF)ccc23)c1` it was 53.5%.
As for `CC[C@H](C)[C@H](NC(=O)[C@H]1CCCCN1C)C(=O)N(C)[C@H](C(=O)NC12CC(C(=O)N[C@@H](Cc3ccccc3)C[C@H](C)C(=O)OC)(C1)C2)C(C)C`, the growth was 101%.
For `CN1CCC2(CC1)C(C#N)C(=O)NC(=O)C2C#N` (centres undefined), the growth is 117%.
On the same count and under the same terms, in the case of `CC12CCC3C(CCC4CC(O)CCC43C)C1CCC2=O` (centres undefined) it was 100%; in that of `C=CC[PH+](c1ccccc1)c1ccccc1.C=CC[PH+](c1ccccc1)c1ccccc1.[Pt+2].[S-]c1nc2ccccc2[nH]1.[S-]c1nc2ccccc2[nH]1`, -23.3% (active); in that of `Cc1cc[c-]cc1.Fc1c[c-]c(-c2ccccn2)c(F)c1.[Pt+2].c1ccc([PH+](c2ccccc2)c2ccccn2)cc1`, 46.1%.
Same read-out and setting: with `C=C[Se]CC(=O)/C=C/c1ccccc1` the figure was 89.1%.
For `CCCCCCCCCCCCCCCCCC1OCC(COC(=O)O[C@@H](C(=O)O[C@H]2C[C@@]3(O)[C@@H](OC(=O)c4ccccc4)[C@@H]4[C@]5(OC(C)=O)CO[C@@H]5C[C@H](O)[C@@]4(C)C(=O)[C@H](OC(C)=O)C(=C2C)C3(C)C)[C@@H](NC(=O)c2ccccc2)c2ccccc2)O1` (some centres undefined), the growth is 15.7%.
Take `CC1(C)C=Cc2c(ccc3c2[N+]([O-])=C2C3=C[C@@]34NC(=O)[C@]5(CCCN5C3=O)C[C@@H]4C2(C)C)O1`: the growth is 25%.
Same read-out and setting: with `O=C(O)C1C(C(=O)O)C2(Cl)C(Cl)=C(Cl)C1(Cl)C2(Cl)Cl` (centres undefined) the figure was 99.8% and 112%; with `CNC(=O)O/N=C(\SC)C(=O)N(C)C`, 107%; with `C[C@]12CCc3sc(Nc4ccc(F)cc4F)nc3C1=CC[C@@H]1[C@@H]2CC[C@]2(C)C(=O)CC[C@@H]12`, -4.15% (active).
The same measure, in the same setting: with `N#CC(C#N)=C(C#N)C#N` the figure was 107%; with `N#CCC(=O)c1ccccc1`, 102%; with `O=C(O)c1ccc(=O)[nH]c1`, 113% and 108%.
Still for that read-out and setting: in the case of `CC[C@H](C)[C@H](NC(=O)CN(C)C)C(=O)N(C)[C@H](C[C@@H](OC(C)=O)c1nc(C(=O)NC23C4C5C2C2C3C4C52C(=O)OC)cs1)C(C)C` (some centres undefined) it was -34% (active).
As for `CNC(=O)Oc1ccc(Cl)cc1SSc1cc(Cl)ccc1OC(=O)NC`, the growth was 54.7%.
Still for that read-out and setting: with `CC(=O)OC1CC2(O)C(CCC3(C)C(c4ccc(=O)oc4)CCC32O)C2(C)CCC(OC3OC(CO)C(O)C(O)C3O)C=C12` (centres undefined) the figure was -100% (active); with `Oc1ccc(O)c(Cl)c1`, 79.6% and 97.8%; with `CC(=O)Nc1nc2c(s1)C1=CC[C@H]3[C@@H]4CC[C@H](OC(C)=O)[C@@]4(C)CC[C@@H]3[C@@]1(C)CC2`, 20.1%.
As for `O=C(O)C(F)F`, the growth was 115%.
The same measure, in the same setting: in the case of `CC[C@H](C)[C@H](NC(=O)C12CC(NC)(C1)C2)C(=O)N(C)[C@H](C[C@@H](OC(C)=O)c1nc(C(=O)N[C@@H](Cc2ccccc2)C[C@H](C)C(=O)OC)cs1)C(C)C` it was -14.1% (active).
Same read-out and setting: with `NC(=O)Oc1cc(OC(N)=O)cc(N(CCCl)CCCl)c1` the figure was 82.8%.
The same measure, in the same setting: in the case of `CC[PH+](CC)CC.O=COC1OC([S-])C(OC=O)C(OC=O)C1OC=O.[Au+]` (centres undefined) it was -91.8% (active); in that of `CCOC(=O)c1ccccc1C(=O)OCC`, 107%.
With `C[C@@H]1C/C=C\C(=O)O[C@H](/C=C/C#C/C=C/C(C)(C)[C@@H](O)c2cccc(O)c2Br)[C@@H](C)/C=C/[C@H](C)C[C@H](OC(N)=O)C1`, the growth was 41.5%.
Still for that read-out and setting: in the case of `Cc1c(C)c(N)c(C)c(C)c1N` it was 115%; in that of `Nc1ccc(P(=O)(O)O)cc1`, 107% and 110%.
Consider `OCCN=Cc1c[nH]c2ccccc12`, for which the growth is 97.7%.
Still for that read-out and setting: in the case of `S=P(SP(=S)(c1ccccc1)c1ccccc1)(c1ccccc1)c1ccccc1` it was 104%.
Still for that read-out and setting: in the case of `CN1CCc2cc3c(cc2C1O)OCO3` (centres undefined) it was 17.1% and 105%; in that of `Cc1cc(NC(=O)NCCCOc2ccc(N3C(N)=NC(N)=NC3(C)C)cc2Cl)ccc1S(=O)(=O)F`, 24.2%.
